Laboratory results as given in PubChem BioAssay (NCATS).
Records with an inconclusive call do not appear. Active and inactive are the calls of the source. The call rests on the fitted dose curve; in most records, active means well fitted cell-killing curve with a large enough effect; inconclusive means small, poorly fitted or top-dose-only effect; inactive means flat fitted curve, though single readings scatter.

Experiment: Cell Viability - LYMP2-011 (AID 969);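 further: 0% = DMSO only and full inhibition = 92 µM tetraoctylammonium bromide; nearly all actives have a fitted effect of over 60% in size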
Conditions: LYMP2-011 lymphoblastoid cells viability; series mostly up to 92.2 µM; viability change, negative = cytotoxic: at the top concentration
Source text: NIH Chemical Genomics Center [NCGC]
NIH Molecular Libraries Screening Centers Network [MLSCN]
National Institutes of Environmental Health Sciences [NIEHS]
National Toxicology Program [NTP]
We have developed a 1536-well cell-based assay for quantitative high throughput screening (qHTS) against a number of cell lines to determine in vitro cytotoxicity of small molecules. This particular assay uses a human lymphoblastoid cell line (LYMP2-011) purchased from Coriell Institute for Medical Research.
NCGC Assay Protocol Summary:
The CellTiter-Glo luminescent cell viability assay (Promega) is a homogeneous method to measure the number of viable cells in culture. The end point readout of this assay is based on quantitation of intracellular ATP, an indicator of metabolic activity, using the luciferase reaction. Luciferase catalyzes the oxidation of beetle Luciferin to oxyluciferin and light in the presence of ATP. The luminescent signal is proportional to amount of ATP present.
Using the CellTiter-Glo luminescent cell viability assay, the amount of cellular ATP was measured in the lymphoblastoid cell line with complete culture medium following compound treatment for 24 hours. The assay was performed in opaque white Kalypsys 1536-well plates. In the screen, tetraoctylammonium bromide was used as positive control. Library compounds were measured for their ability to cause acute toxicity in the cell line, as reflected by a decrease in intracellular ATP levels, in a concentration-dependent manner. […] AC50 values were determined from concentration-response data modeled with the standard Hill equation.
qHTS protocol for CellTiter Glo lymphoblastoid cellular assay
[Step] [Parameter] [Value] [Description]
1. Reagent; 5 uL; 2500 lymphoblastoid cells/well
2. Time; 5 hr; 37 C incubation
4. Controls; 23 nL; Tetraoctylammonium bromide 6.4pM to 92 uM
5. Time; 24 hr; 37 C incubation
6. Reagent; 5 uL; CellTiter Glo reagent
7. Time; 30 min; Room Temperature
8. Detection; Luminescence; Viewlux plate reader
Keywords: cell viability, cytotoxicity, lymphoblastoid cell line, luminescence, NTPHTS, NTPHTS_NCGC, NIEHS, DSSTox, MLSMR, MLSCN, NIH Roadmap, qHTS, NCGC

Compound	viability change, negative = cytotoxic
NC=O	2.45% (inactive)
c1ccc(Nc2ccccc2)cc1	-10.1% (inactive)
CCCCC(CC)COC(=O)CCCCC(=O)OCC(CC)CCCC (stereo not given)	-0.268% (inactive)
CCOc1cccc(N)c1	1.63% (inactive)
Cc1cc(C2(c3cc(C)c(O)cc3C)OS(=O)(=O)c3ccccc32)c(C)cc1O	-21.2% (inactive)
Cc1c(N)cccc1[N+](=O)[O-]	-4.98% (inactive)
O=C(O)c1c(Cl)cccc1Cl	-1.06% (inactive)
CCC(C)O (stereo not given)	-2.69% (inactive)
Cc1ccc(C)c(N)c1	4.68% (inactive)
Cc1ccc(S(=O)(=O)NC2CCCCC2)cc1	-6.46% (inactive)
O=[N+]([O-])c1ccc(CCO)cc1	-29.8% (inactive)
OC1CCCC1	0.555% (inactive)
COc1ccc(OC)cc1	-0.453% (inactive)
O=C(O)c1ccc(CO)o1	-17.5% (inactive)
NC(=O)CCCCC(N)=O	-2.41% (inactive)
Cc1ccc(C#N)cc1	-2.19% (inactive)
C1CCOC1	0.606% (inactive)
c1ccc2c(c1)ccc1ncccc12	3.49% (inactive)
CC(=O)Nc1ccccc1C	3.76% (inactive)
O=C(Cl)c1c(Cl)cccc1Cl	-1.91% (inactive)

Compound	viability change, negative = cytotoxic
CCC(C)(C)C	-0.514% (inactive)
Cc1c(N)cccc1N	-8.6% (inactive)
CC(C)N(C)C	2.13% (inactive)
C=C(C)C(N)=O	-2.59% (inactive)
c1ccc(Oc2ccccc2)cc1	-2.02% (inactive)
CC(C)CCOC(=O)/C=C/c1ccccc1	-4.99% (inactive)
CC(=O)c1nccs1	4.22% (inactive)
CN(C)CCCCl	-0.272% (inactive)
CNC(=O)N(c1ccccc1)c1ccccc1	-2.35% (inactive)
NC(=O)/N=N/C(N)=O	-6.99% (inactive)
S=C([S-])NCCNC(=S)[S-].[Zn+2]	-10.7% (inactive)
C=C(C)C(=O)OCCCCCC	-1.04% (inactive)
O=C(O)c1cc(Cl)cc(Cl)c1	3.37% (inactive)
O=[N+]([O-])c1cc(C(F)(F)F)ccc1Cl	1.71% (inactive)
CC(C)(C)OCC1CO1 (stereo not given)	-2.4% (inactive)
Cc1cc(C(=O)O)ccc1[N+](=O)[O-]	6.19% (inactive)
Cc1cccc(C(=O)O)c1	-3.25% (inactive)
Cc1ccc(C)o1	-0.318% (inactive)
CC(=O)OC(C)=O	-5.11% (inactive)
O=Cc1ccc(C(=O)O)cc1	-6.32% (inactive)
